A short description of experiment [1]: AP1 Signaling Pathway (AID 357; active = well fitted curve in either direction with a large enough effect, not every such curve was filed as active;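 note: ME-180 reporter cells stimulated with EGF at its EC50 level; % is set by controls: 0 for no effect and ±100 for the full control effect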). As to conditions: ME-180 AP-1-bla reporter, EGF-induced, beta-lactamase ratio, 5 h; at 7.69 µM (top of the series) unless noted. An outline of the steps: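 In this screen, ME-180 cells in Opti-MEM with 0.5% dialyzed FBS received EC50 EGF and compound titrations for 5 h. AP-1 reporter beta-lactamase was detected via CCF4 ratio, giving AC50 for positive and negative modulators.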

Experiment [2] can be described thus: NFAT Signaling Pathway (AID 444; active = well fitted curve in either direction with a large enough effect, not every such curve was filed as active;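 note: carbachol stimulus at about its EC50 of 1 µM final; % is set by controls: 0 for no effect and ±100 for the full control effect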). As to conditions: Jurkat NFAT-bla M1, carbachol, beta-lactamase ratio, 5 h; at 7.69 µM (top of the series) unless noted. An outline of the steps: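 Read-out: CCF4 FRET ratio (460 nm/530 nm) after 1 h RT dye loading, used for %activity and AC50 from titration series. Cells: Jurkat NFAT-β-lactamase/M1 line, treated with compound plus 1 uM carbachol for 5 h, 37 °C.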

A short description of experiment [3]: Stat Signaling Pathway (AID 446; active = well fitted curve in either direction with a large enough effect, not every such curve was filed as active;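 note: ME-180 cervical cancer cells given 40 pM IL-6 alongside compound; SIE-controlled beta-lactamase reporter measured as 460/530 nm FRET emission ratio; % is set by controls: 0 for no effect and ±100 for the full control effect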). As to conditions: ME-180 (cervical carcinoma) SIE beta-lactamase reporter, IL-6 stimulated, 5 h; at 7.69 µM (top of the series) unless noted. An outline of the steps:
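ME-180 SIE-bla cells; overnight plating; cpd + IL-6 40 pM, 5 h, 37 C; LiveBLAzer 2.5 h RT; 460/530 nm emission ratio. Normalized to 300 pM IL-6 and 125 nM JAK inhibitor controls.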

The target in experiment [4] is Glucocorticoid receptor (Homo sapiens) (UniProt P04150). Kind of experiment: GR-GFP Redistribution (AID 450;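 active = compounds whose dose series gives a full or clear partial fitted curve of increased nuclear translocation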; note: potency is the fitted concentration of half-maximal effect). As to conditions: U2OS GR-GFP nuclear translocation, laser cytometry, 2 h.
Chain of Glucocorticoid receptor (Homo sapiens) (P04150 whole entry, looked up): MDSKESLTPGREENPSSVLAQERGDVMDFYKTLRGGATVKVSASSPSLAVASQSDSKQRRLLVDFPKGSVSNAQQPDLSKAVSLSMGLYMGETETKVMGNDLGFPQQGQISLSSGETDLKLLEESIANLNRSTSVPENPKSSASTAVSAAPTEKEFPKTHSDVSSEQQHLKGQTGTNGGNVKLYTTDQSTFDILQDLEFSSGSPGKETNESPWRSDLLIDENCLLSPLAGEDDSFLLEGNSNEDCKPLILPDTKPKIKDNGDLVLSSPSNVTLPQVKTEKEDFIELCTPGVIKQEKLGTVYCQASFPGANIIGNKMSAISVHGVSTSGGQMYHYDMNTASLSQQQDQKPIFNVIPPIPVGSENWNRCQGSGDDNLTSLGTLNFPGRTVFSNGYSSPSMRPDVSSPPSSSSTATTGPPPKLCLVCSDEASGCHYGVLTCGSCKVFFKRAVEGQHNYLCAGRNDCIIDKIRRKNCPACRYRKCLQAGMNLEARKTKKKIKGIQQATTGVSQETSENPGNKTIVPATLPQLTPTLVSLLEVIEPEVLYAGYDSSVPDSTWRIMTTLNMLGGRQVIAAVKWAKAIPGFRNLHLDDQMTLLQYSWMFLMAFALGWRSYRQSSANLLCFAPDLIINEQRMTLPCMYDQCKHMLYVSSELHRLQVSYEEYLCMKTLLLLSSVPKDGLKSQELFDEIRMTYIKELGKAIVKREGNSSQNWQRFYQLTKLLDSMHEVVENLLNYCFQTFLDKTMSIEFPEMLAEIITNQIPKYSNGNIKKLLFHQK
Experiment [5] shares this target. Kind of experiment: GR-EFC Redistribution (AID 451; calls by dose curve; note: potency is the fitted concentration of half-maximal effect). As to conditions: CHO-K1 GR-EFC translocation, beta-gal luminescence, 2 h. A digest of the protocol:
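Translocation of GR-ED fusion to nuclear EA restores b-gal, read by luminescence after 1 h room-temperature detection. Engineered CHO-K1 biosensor cells, 1,000/well, exposed 2 h at 37 C to titrations up to 46 uM final.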

In experiment [6] the target is Mitogen-activated protein kinase 10 (Mus musculus) (UniProt Q61831). Kind of experiment: JNK3 AlphaScreen Assay (AID 530; active = well fitted curve in either direction with a large enough effect, not every such curve was filed as active;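 note: kinase came from lysate of stimulated human HepG2 cells; signal reports phosphorylation of biotinylated GST-cJun 1-79 at Ser73 with 10 µM ATP; % is set by controls: 0 for no effect and ±100 for the full control effect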). A digest of the protocol:
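Room-temperature AlphaScreen kinase assay; pre-activated HepG2 lysate as JNK3 source, biotin-GST-cJun(1-79) substrate, 10 uM ATP, compound 15 min preincubation.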
(In general: Bead proximity is the source of the signal in Alpha formats.)

For experiment [7], the target named is 3',5'-cyclic-AMP phosphodiesterase 4B (Homo sapiens) (UniProt Q07343). Kind of experiment: qHTS Assay for Inhibitors of PDE-IV (AID 607; active = well fitted activation curve with a large enough effect in the main read-out, with a control signal flat, not every such curve was filed as active; note: % of control where 0% means no effect). A digest of the protocol: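 ACTOne HEK293 cells carry a modified cAMP-gated CNG channel and express endogenous PDE4; plated 1000 cells/well, compounds up to 22.9 uM final. Membrane-potential dye fluorescence (ex 535/em 590) was read; parental cells received 10 uM forskolin + 100 uM RO 20-1724.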
Chain of 3',5'-cyclic-AMP phosphodiesterase 4B (Homo sapiens) (Q07343 whole entry, looked up): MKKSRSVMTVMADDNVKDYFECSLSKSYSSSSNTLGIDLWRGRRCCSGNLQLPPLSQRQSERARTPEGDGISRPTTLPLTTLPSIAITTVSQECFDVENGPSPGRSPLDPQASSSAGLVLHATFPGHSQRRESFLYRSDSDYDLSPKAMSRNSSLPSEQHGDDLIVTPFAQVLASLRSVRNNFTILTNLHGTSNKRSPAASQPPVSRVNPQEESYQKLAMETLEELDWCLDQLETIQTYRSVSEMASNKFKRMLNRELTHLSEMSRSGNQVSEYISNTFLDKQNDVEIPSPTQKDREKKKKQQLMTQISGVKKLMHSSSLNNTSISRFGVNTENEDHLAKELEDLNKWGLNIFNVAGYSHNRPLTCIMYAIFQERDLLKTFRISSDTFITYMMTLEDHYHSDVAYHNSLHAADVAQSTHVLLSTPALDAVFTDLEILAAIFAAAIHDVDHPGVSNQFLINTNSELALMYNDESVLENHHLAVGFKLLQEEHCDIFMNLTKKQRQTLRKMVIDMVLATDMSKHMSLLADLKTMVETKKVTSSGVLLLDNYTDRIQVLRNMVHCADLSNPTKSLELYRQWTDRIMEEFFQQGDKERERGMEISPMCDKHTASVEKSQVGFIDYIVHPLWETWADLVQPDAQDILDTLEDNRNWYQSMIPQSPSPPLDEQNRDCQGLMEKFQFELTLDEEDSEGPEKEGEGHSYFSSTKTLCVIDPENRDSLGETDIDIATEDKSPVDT
(In qHTS, concentration-response curves come from the screen itself.)

Experiment [8] addresses Cytochrome P450 3A4 (Homo sapiens) (UniProt P08684). Kind of experiment: qHTS Assay for Inhibitors and Substrates of Cytochrome P450 3A4 (AID 884). Note: potency is the fitted concentration of half-maximal effect; nearly all actives have a fitted effect of over 50% in size. A digest of the protocol: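 20 nM human CYP3A4 with 25 uM Luciferin-PPXE (at KM) in 200 mM KPO4, preincubated 10 min with compound; NADPH regeneration started a 60 min RT reaction. Luciferin detected by luminescence, normalized to 57 uM ketoconazole as full inhibition.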

Experiment [9] shares this target. Kind of experiment: qHTS Assay for Activators of Cytochrome P450 3A4 (AID 885). Note: nearly all actives have a fitted effect of over 65% in size. An outline of the steps: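 20nM CYP3A4 + 25uM Luciferin-PPXE (=KM), 200mM KPO4; cpd 10 min RT; NADPH regen, 60 min RT; stop w/ detection buffer, 20 min; luminescence. Normalized to 57 uM ketoconazole.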
Experiment [10] has as its target Cytochrome P450 2D6 (Homo sapiens) (UniProt P10635). Kind of experiment: qHTS Assay for Inhibitors and Substrates of Cytochrome P450 2D6 (AID 891). Note: potency is the fitted concentration of half-maximal effect; nearly all actives have a fitted effect of over 60% in size. An outline of the steps: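 Human CYP2D6 (5 nM) with 30 uM Luciferin-ME EGE (at Km) in 100 mM KPO4, compound preincubated 10 min, then NADPH regeneration system for 60 min at room temperature. Luciferin read by luminescence; normalized to 1.43 uM quinidine.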

The target of experiment [11] is Dual specificity protein kinase CLK4 (Homo sapiens) (UniProt Q9HAZ1). Kind of experiment: qHTS Assay for Inhibitors of CDC-like Kinase 4 (Kinase-Glo Assay) (AID 1770). Note: nearly all actives have a fitted effect of over 65% in size. Note: potency is the fitted concentration of half-maximal effect. A digest of the protocol:
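Substrate mix (RS peptide 100 uM, ATP 1 uM) dispensed, compound pinned in, then Clk4 added to 25 nM final. Incubated 4.5 h at RT; Kinase-Glo reagent added, luminescence read after 5 min.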

Experiment [12] shares this target. Kind of experiment: qHTS Assay for Inhibitors of CDC-like Kinase 4 (ADP-Glo Assay) (AID 1771). Note: nearly all actives have a fitted effect of over 70% in size. Note: potency is the fitted concentration of half-maximal effect. An outline of the steps:
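Kinase reaction: Clk4 at 25 nM, RS repeat peptide substrate at 100 uM, ATP at 1 uM, 1 hr, room temperature. Product ADP detected as luciferase signal via ADP-Glo.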

For experiment [13] the target is unchanged. Kind of experiment: qHTS Assay for Inhibitors of CDC-like Kinase 4 (ADP-FP Assay) (AID 1795). Note: nearly all actives have a fitted effect of over 60% in size. Note: potency is the fitted concentration of half-maximal effect. A digest of the protocol:
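Clk4 6.25 nM; RS peptide 100 uM; ATP 1 uM; 25 mM Tris pH 7.5, 10 mM MgCl2; 1 h reaction. ADP detected via antibody/orange tracer FP displacement; TG003 positive control.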

Experiment [14] deals with Ubiquitin carboxyl-terminal hydrolase 1 (Homo sapiens) (UniProt O94782). Kind of experiment: Inhibitors of USP1/UAF1: Pilot qHTS (AID 504865).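 Note: rhodamine fluorescence freed from ubiquitin-rhodamine substrate followed over time; top concentration of the series differs between compounds; % is set by controls: 0 for no effect and ±100 for the full control effect; nearly all actives have a fitted effect of over 35% in size.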 A digest of the protocol:
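In 50mM HEPES pH 7.8 containing 0.5mM EDTA, 1mM TCEP, 0.1 mg/ml BSA and 0.01% Tween-20, 1nM USP1/UAF1 is exposed to compound for 15 min, then Ub-Rho (150nM final) is added and fluorescence is read over time.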

Experiment [15] is described as follows: Primary qHTS for small molecule stabilizers of the endoplasmic reticulum resident proteome: Secreted ER Calcium Modulated Protein (SERCaMP) assay (AID 1508630). Note: % is set by controls: 0 for no effect and ±100 for the full control effect. A digest of the protocol: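 GLuc-SERCaMP-expressing SH-SY5Y cells, pretreated 16 h with compound, are challenged with thapsigargin to empty ER calcium stores; after 4 h, coelenterazine is added directly to the medium and luminescence is imaged.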

Experiment [16] addresses Lysosomal acid glucosylceramidase (Homo sapiens) (UniProt P04062). Kind of experiment: Glucocerebrosidase-p2 (AID 348; in the data active = potency below about 10 µM; note: potency is the fitted concentration of half-maximal effect). As to conditions: purified GBA, blue fluorogenic substrate, 40 min. A digest of the protocol:
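Compounds titrated from 0.6 nM upwards against 0.2 nM enzyme in pH 5.9 citric acid/KH2PO4, taurocholate, tween-20; blue fluorogenic substrate 80 uM, 40 min room temperature, stopped and read Ex 365/Em 440 for AC50.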

In experiment [17] the target is Cytochrome P450 1A2 (Homo sapiens) (UniProt P05177). Kind of experiment: p450-cyp1a2 (AID 410; calls by dose curve; note: potency is the fitted concentration of half-maximal effect). An outline of the steps: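 Inhibition was calculated relative to 57 uM furafylline (full inhibition). The reaction used human CYP1A2 at 20nM with Luciferin-ME at its Km, 100uM, driven by an NADPH-regenerating system for 60 min at room temperature.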
Chain of Cytochrome P450 1A2 (Homo sapiens) (P05177 whole entry, looked up): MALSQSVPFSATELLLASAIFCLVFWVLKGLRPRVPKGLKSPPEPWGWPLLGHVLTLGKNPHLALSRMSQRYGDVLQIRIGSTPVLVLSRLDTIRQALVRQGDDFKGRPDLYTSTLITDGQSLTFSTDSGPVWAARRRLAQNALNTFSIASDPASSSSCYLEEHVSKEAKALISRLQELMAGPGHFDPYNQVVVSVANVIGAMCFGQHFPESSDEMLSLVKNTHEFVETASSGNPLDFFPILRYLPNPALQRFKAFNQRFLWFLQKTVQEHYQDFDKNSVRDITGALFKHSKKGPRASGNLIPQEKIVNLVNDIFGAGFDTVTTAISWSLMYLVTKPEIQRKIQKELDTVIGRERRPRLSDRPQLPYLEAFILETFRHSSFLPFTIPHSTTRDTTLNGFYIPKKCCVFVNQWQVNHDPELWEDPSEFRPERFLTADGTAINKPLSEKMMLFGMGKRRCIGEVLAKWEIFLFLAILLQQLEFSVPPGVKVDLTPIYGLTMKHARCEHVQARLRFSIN
For experiment [18], the target named is Cytochrome P450 2C9 (Homo sapiens) (UniProt P11712). Kind of experiment: qHTS Assay for Inhibitors and Substrates of Cytochrome P450 2C9 (AID 883). Note: potency is the fitted concentration of half-maximal effect; nearly all actives have a fitted effect of over 60% in size. An outline of the steps: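 Inhibition of CYP2C9 is scored as loss of luminescence, with 57uM sulphaphenazole defining 100% inhibition. Substrate Luciferin-H is used at 100uM, equal to its KM; enzyme at 10nM in 25mM KPO4, 60 min at 37C with NADPH regeneration.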

For experiment [19], the target named is Cytochrome P450 2C19 (Homo sapiens) (UniProt P33261). Kind of experiment: qHTS Assay for Inhibitors and Substrates of Cytochrome P450 2C19 (AID 899). Note: potency is the fitted concentration of half-maximal effect; nearly all actives have a fitted effect of over 60% in size. A digest of the protocol: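 5nM enzyme + 10uM Luciferin-H EGE (=KM), 50mM KPO4; cpd pin-transferred, 10 min 37C; NADPH regen, 60 min 37C; stopped w/ luciferin detection reagent, 20 min; luminescence. Normalized to 57uM ketoconazole (AC100).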

Values without a mark were called inactive. Inconclusive results are not listed. Calls of active or inactive are those of the source. Unless noted, calls come from the whole dose curve; as a rule, active = well fitted curve in the direction sought with a large enough effect; inconclusive = small, poorly fitted or top-dose-only effect, or another doubt; inactive = no such curve, though single readings can be large; an effect the other way counts as inactive or inconclusive. Bounds are passed on as bounds.

Chain of Ubiquitin carboxyl-terminal hydrolase 1 (Homo sapiens) (O94782 whole entry, looked up): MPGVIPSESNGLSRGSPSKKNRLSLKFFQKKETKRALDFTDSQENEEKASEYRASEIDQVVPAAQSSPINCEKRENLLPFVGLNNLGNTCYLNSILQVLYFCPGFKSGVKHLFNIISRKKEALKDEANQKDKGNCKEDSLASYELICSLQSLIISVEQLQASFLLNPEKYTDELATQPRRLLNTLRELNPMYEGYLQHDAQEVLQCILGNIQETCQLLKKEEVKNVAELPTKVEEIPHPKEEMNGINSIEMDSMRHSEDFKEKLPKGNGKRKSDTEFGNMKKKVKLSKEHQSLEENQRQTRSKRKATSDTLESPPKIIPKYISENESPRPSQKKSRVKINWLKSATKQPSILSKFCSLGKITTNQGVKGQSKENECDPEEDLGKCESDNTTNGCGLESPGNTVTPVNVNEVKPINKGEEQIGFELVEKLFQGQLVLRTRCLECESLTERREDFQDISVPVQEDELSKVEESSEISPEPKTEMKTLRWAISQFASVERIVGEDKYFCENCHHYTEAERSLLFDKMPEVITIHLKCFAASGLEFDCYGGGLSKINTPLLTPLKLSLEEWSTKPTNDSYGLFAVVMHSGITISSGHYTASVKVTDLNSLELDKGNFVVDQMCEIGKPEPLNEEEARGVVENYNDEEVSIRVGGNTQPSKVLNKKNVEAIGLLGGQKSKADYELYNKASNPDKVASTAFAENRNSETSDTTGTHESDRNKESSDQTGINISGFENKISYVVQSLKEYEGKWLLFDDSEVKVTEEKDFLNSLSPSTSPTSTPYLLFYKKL
Chain of Dual specificity protein kinase CLK4 (Homo sapiens) (Q9HAZ1 whole entry, looked up): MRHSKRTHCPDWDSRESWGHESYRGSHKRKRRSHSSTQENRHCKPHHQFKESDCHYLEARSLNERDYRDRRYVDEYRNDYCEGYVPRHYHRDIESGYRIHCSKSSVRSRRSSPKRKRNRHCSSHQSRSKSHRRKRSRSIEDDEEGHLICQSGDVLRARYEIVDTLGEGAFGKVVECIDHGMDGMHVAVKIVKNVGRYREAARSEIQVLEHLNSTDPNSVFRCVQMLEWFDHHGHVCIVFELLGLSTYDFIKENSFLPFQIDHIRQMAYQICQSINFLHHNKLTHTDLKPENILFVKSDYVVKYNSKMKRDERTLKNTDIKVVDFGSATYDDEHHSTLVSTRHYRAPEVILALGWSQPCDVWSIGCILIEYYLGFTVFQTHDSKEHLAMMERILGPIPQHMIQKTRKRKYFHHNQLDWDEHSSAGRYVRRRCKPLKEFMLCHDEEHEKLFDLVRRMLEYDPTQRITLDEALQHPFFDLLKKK
Chain of Lysosomal acid glucosylceramidase (Homo sapiens) (P04062 whole entry, looked up): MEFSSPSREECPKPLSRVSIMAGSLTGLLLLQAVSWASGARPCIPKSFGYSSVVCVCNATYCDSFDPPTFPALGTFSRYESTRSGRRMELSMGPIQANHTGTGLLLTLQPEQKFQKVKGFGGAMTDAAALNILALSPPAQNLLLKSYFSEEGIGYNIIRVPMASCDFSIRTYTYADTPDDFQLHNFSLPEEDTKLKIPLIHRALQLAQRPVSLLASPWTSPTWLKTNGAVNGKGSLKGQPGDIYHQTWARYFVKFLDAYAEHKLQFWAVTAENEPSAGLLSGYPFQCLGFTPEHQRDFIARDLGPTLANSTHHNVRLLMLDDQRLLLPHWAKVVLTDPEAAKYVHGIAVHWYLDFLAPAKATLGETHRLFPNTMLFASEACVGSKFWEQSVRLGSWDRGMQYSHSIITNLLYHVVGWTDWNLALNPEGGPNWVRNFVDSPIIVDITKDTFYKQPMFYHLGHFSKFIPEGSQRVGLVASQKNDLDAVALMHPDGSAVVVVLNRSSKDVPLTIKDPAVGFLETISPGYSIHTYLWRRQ
Chain of Cytochrome P450 2D6 (Homo sapiens) (P10635 whole entry, looked up): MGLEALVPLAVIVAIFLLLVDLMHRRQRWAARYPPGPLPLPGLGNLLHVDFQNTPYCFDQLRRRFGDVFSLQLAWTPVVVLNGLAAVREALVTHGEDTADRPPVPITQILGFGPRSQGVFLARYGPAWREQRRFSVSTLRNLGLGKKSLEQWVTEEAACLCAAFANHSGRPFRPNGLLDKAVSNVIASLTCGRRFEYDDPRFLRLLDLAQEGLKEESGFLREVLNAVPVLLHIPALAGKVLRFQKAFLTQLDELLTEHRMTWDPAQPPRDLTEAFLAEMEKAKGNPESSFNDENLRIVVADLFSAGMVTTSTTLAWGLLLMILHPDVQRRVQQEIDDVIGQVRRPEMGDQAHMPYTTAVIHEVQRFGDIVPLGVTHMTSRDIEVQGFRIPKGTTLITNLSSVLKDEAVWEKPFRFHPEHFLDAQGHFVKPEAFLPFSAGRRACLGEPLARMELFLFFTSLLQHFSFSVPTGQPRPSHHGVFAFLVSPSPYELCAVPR
Chain of Cytochrome P450 3A4 (Homo sapiens) (P08684 whole entry, looked up): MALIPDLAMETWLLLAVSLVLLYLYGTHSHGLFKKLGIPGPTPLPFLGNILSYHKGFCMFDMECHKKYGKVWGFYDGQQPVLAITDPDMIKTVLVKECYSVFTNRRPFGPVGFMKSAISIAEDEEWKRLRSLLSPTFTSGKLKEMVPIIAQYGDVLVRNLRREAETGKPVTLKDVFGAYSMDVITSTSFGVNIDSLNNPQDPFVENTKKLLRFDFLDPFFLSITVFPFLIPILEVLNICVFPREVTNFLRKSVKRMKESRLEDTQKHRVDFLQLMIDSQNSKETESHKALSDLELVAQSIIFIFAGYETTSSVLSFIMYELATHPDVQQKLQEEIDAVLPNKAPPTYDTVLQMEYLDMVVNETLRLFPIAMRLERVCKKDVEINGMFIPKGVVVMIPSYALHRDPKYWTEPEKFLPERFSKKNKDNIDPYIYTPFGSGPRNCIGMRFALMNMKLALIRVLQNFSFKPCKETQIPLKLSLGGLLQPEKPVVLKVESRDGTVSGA

Regarding `COc1ccccc1CNc1ccnc(-c2ccc(N(C)C)cc2)n1`, the activity change, negative = inhibition in experiment [1] is -10.1%; in [2] it was -1.75%. Besides, the activity, negative = inhibition in [3] is -10.8%. Besides, the Potency in [4] is > 46 µM; in experiment [5], > 46 µM; in [8], 7.94 µM (active); in experiment [10], 0.501 µM (active). For the same compound, the Potency result in experiment [6], in experiment [7], in experiment [9], in [11], in experiment [12] and in [13] was “inactive” throughout. Moreover, in experiment [14], the Potency result is “inactive”. Further, in [15], the result was inactive.
Take `O=c1c(-c2cc(F)cc(F)c2)nc2cnc(N3CCNCC3)nc2n1Cc1ccc(F)cc1`: the Potency in experiment [16] was > 11.4 µM; in experiment [4], > 9.22 µM; in experiment [5] it was > 46 µM. In addition, the Potency result in experiment [6], in [7], in experiment [11], in [12] and in experiment [13] was “inactive” each time. In addition, in [15], the result was inactive.
With `Cc1ccccc1-c1ccc2ncnc(NCc3cccnc3)c2c1`, the values for the activity change, negative = inhibition in experiment [1] and in experiment [2] were -2.6% and 2.06%, respectively. For the same compound, the Potency in [17] is 0.251 µM (active); in experiment [5], > 46 µM; in [18], 0.794 µM (active); in [8], 1.58 µM (active); in experiment [10], 2 µM (active); in experiment [19], 1.58 µM (active). For the same compound, the Potency in experiment [11] was 14.1 µM (active); in [12], 11.2 µM (active); in experiment [13], 11.2 µM (active). Besides, the activity, negative = inhibition in [3] was -11%. For the same compound, the Potency entry in experiment [6], in experiment [7], in experiment [9] and in experiment [14] was “inactive” in each case. Further, the result in [15] was inactive.
`COc1ccccc1CNc1ccnc(-c2ccccc2OC)n1`: the values for the activity change, negative = inhibition in experiment [1] and in [2] were -0.503% and -0.0586%, respectively. The Potency was 3.98 µM (active) in [17], > 46 µM in experiment [4], > 46 µM in [5] and 1.58 µM (active) in experiment [10]. In addition, the activity, negative = inhibition in [3] was 9.83%. The Potency entry in experiment [6], in experiment [7], in [9], in [11], in experiment [12] and in experiment [13] was “inactive” throughout. Further, in experiment [15], the result was inactive.
`CN(Cc1ccco1)c1nc(-c2ccoc2)nc2ccccc12`: the Potency in experiment [16] was > 11.4 µM; in experiment [17] it was 0.398 µM (active); in [4] it was > 46 µM; in experiment [5] it was > 46 µM. The figures for the activity change, negative = inhibition in experiment [1] and in [2] were -25.1% and -18.3%, respectively. In addition, in experiment [3], the activity, negative = inhibition is -4.21%. The Potency result in experiment [6], in [9], in [11], in [12] and in experiment [14] was “inactive” throughout. Besides, the result in [15] was inactive.
As for `Cc1cccc(CNc2cc(-c3ccccc3Cl)ncn2)c1`, the Potency in [16] is > 11.4 µM; in [17], 3.16 µM (active); in experiment [4], > 46 µM; in [5], > 46 µM; in experiment [11], 28.2 µM (active); in experiment [12], 28.2 µM (active). For the same compound, the results for the activity change, negative = inhibition in experiment [1] and in experiment [2] were 13.1% and -3.92%, respectively. The activity, negative = inhibition in experiment [3] is 0.338%. For the same compound, the Potency result in experiment [6], in experiment [7] and in experiment [9] was “inactive” throughout. In addition, the result in experiment [15] was inactive.

(Values after PubChem BioAssay (NCATS).)
